Among the data in PubChem BioAssay are composite z-score and z-score values, retold here.

For test [1], the system named is PRMT1 (protein arginine N-methyltransferase 1). Description: PRMT1 binders on small-molecule microarrays, primary screen, biochemical, small-molecule microarray, 635 nm fluorescence (AID 1088).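 Also: binding of Prmt1 protein to compounds spotted on small-molecule microarray slides.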 Particulars: small-molecule microarray binding, higher = more signal.
Test [2] can be described thus: yeast growth modulation, basal conditions, primary screen, YJM789 clinical isolate, OD600, 24 h (AID 1089).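 Also: growth of clinical yeast isolate S. cerevisiae YJM 789 seeded 1000 cells per well; test concentration not given here.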 The settings on record: S. cerevisiae YJM789 growth, higher = more signal, called active from +8 up or from −8 down.
A short description of test [3]: fission yeast growth modulation, primary screen, strain 972, OD600, 24 h, no modulator (AID 1090).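 Also: basal condition with compound alone and no growth modifier present; test concentration not given here.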 Particulars: S. pombe 972 growth, higher = more signal, called active from +8 up or from −8 down.
The nature of test [4]: S. cerevisiae growth modulation with rapamycin, primary screen, strain BY4716, OD600, 96 h (AID 1091). Also: test concentration not given here. Particulars: higher = more signal, called active from +8 up or from −8 down.
In test [5] the target is Torsin-1A-interacting protein 2 (Homo sapiens) (UniProt Q8NFQ8). The experiment in a line: LULL1 binders on small-molecule microarray, primary screen, cell lysate, human LULL1 lysate, 635/667 nm fluorescence (AID 1092).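 Also: probe is lysate of COS7 cells overexpressing human LULL1; score merges per-feature 667 nm fluorescence with signal-to-noise.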 Particulars: hLULL1 lysate binding, 635 nm fluorescence, higher = more signal.
Sequence of Torsin-1A-interacting protein 2 (Homo sapiens) (Q8NFQ8 whole entry, looked up): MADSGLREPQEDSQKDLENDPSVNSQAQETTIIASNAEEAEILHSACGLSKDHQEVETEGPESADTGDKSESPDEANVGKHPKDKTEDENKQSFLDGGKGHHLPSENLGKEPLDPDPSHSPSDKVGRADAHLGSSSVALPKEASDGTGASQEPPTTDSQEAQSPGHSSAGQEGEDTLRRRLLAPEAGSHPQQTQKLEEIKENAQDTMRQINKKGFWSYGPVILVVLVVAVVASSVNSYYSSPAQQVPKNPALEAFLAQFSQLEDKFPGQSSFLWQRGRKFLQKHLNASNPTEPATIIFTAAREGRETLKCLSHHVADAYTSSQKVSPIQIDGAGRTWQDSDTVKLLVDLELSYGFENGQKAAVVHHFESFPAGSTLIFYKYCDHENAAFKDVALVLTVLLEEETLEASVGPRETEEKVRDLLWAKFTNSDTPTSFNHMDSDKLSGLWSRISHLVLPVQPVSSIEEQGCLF
Test [6] in a line: E. coli growth modulation, two-sided OD650, primary screen, E. coli filamentation project, strain DRC41, 24 h (AID 1093).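 Also: MC1000 strain lacking acrAB efflux and sulA so SOS filamentation is blocked; test concentration not given here.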 Particulars: OD650, 24 h, higher = more signal, called active from +8 up or from −8 down.
The nature of test [7]: small-molecule microarray binders of probe aLefty2, primary screen, biochemical, biotinylated probe, 635/667 nm fluorescence (AID 1094).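 Also: score merges spot fluorescence near 667 nm with spot signal-to-noise ratio.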 The settings on record: higher = more signal.
The test system of test [8] is Noggin (protein binding on small-molecule microarray). Description: Noggin binders on small-molecule microarray, primary screen, biochemical, 635/667 nm fluorescence (AID 1095).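 Also: score merges 667 nm feature fluorescence with signal to noise over triplicate slides.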 The settings on record: 635 nm fluorescence, higher = more signal.
Test [9] has as its target Neurogenic locus notch homolog protein 3 (Homo sapiens) (UniProt Q9UM47). Description: NOTCH3 binders on small-molecule microarray, primary screen, biochemical, 635/667 nm fluorescence (AID 1096). Particulars: NOTCH3 binding, 635 nm fluorescence, higher = more signal.
The nature of test [10]: small-molecule microarray binders of probe aEGFR, primary screen, biochemical, biotinylated probe, 635/667 nm fluorescence (AID 1097).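 Also: probe is a biotinylated anti-EGFR antibody binding compounds printed on slides; score combines fluorescence near 667 nm and signal to noise of each spot.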 The settings on record: higher = more signal.
Test [11] concerns Plasmodium falciparum Sir2 (PF13_0152, Sir2A). The experiment in a line: pfSir2 binders on small-molecule microarrays, primary screen, biochemical, small-molecule microarray, 635 nm fluorescence (AID 1098).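 Also: score merges spot fluorescence intensity with its signal-to-noise ratio.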 The settings on record: small-molecule microarray binding, fluorescence 635 nm; higher = more signal.
The nature of test [12]: small-molecule microarray binders of probe aDKK1, primary screen, biochemical, biotinylated probe, 635/667 nm fluorescence (AID 1099).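 Also: score merges 667nm spot fluorescence with signal to noise across triplicate slides; reference of the scale not given here.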 Particulars: higher = more signal.
A short description of test [13]: small-molecule microarray binders of probe aCHRDL2, primary screen, biochemical, biotinylated probe, 635/667 nm fluorescence (AID 1100). Particulars: higher = more signal.
Test [14] is described as follows: splicing luciferase reporter signal modulators, primary screen, spliceosome inhibition project, cell-based, HEK293, splice +/- reporter (AID 1101).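 Also: HEK293 cells carrying a splicing-competent luciferase reporter gene; test concentration not given here.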 Particulars: luminescence, 24 h, higher = more signal, called active from +8 up or from −8 down. For orientation: In a reporter assay the amount or activity of a reporter protein is the signal.
Test [15] has as its target Fibroblast growth factor 10 (Homo sapiens) (UniProt O15520). Description: FGF10 binders on small-molecule microarrays, primary screen, biochemical, small-molecule microarray, 635 nm fluorescence (AID 1102). Particulars: FGF10 binding, fluorescence 635 nm, higher = more signal.
Test [16] deals with glycogen synthase kinase-3 (GSK3A per assay name; protocol says GSK3B). Description: GSK3 binders on small-molecule microarrays, primary screen, biochemical, small-molecule microarray, 635 nm fluorescence, GSK3A (AID 1103). Also: the record names both GSK3A and GSK3B. Particulars: small-molecule microarray binding, fluorescence 635 nm; higher = more signal.
Test [17] concerns the target Epidermal growth factor receptor (Homo sapiens) (UniProt P00533). Description: EGFR binders on small-molecule microarrays, primary screen, biochemical, small-molecule microarray, 635 nm fluorescence (AID 1104).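 Also: score merges 667 nm emission intensity with spot signal to noise over triplicate slides.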 The settings on record: EGFR binding, higher = more signal.
Test [18] has as its target Follistatin-related protein 3 (Homo sapiens) (UniProt O95633). The experiment in a line: FSTL3 binders on small-molecule microarrays, primary screen, biochemical, small-molecule microarray, 635 nm fluorescence (AID 1105).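 Also: score merges emission near 667 nm and signal to noise per printed spot across three slides.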 The settings on record: FSTL3 binding, higher = more signal.
The target of test [19] is Dickkopf-related protein 1 (Homo sapiens) (UniProt O94907). The experiment in a line: DKK1 binders on small-molecule microarrays, primary screen, biochemical, small-molecule microarray, 635 nm fluorescence scan (AID 1106).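 Also: score merges emission near 667 nm with signal to noise over three replicate slides.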 The settings on record: DKK1 binding, higher = more signal.
Sequence of Dickkopf-related protein 1 (Homo sapiens) (O94907 whole entry, looked up): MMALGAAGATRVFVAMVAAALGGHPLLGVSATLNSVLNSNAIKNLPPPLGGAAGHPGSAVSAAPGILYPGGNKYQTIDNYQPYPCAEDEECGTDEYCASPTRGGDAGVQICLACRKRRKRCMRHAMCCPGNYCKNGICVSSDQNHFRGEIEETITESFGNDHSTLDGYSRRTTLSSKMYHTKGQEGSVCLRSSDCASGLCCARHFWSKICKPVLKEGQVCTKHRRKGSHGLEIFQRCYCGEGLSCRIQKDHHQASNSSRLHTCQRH
Test [20] concerns Inhibin beta A chain (activin A). Description: INHBA (activin A) binders on microarrays, primary screen, biochemical, small-molecule microarray, 635 nm fluorescence scan (AID 1107).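 Also: mouse activin A protein probed at 4.33 µg/mL on printed slides; score merges bound-protein fluorescence near 667 nm with spot signal-to-noise.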 Particulars: small-molecule microarray binding, higher = more signal.

Each structure is given as a SMILES string. The source made the active and inactive calls.

Sequence of Fibroblast growth factor 10 (Homo sapiens) (O15520 whole entry, looked up): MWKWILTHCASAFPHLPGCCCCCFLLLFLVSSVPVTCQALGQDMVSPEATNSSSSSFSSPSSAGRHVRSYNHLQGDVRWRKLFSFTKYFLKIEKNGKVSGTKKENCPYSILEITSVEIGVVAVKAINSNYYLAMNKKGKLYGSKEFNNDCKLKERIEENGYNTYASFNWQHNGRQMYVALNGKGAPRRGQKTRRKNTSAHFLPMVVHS
Sequence of Epidermal growth factor receptor (Homo sapiens) (P00533 whole entry, looked up): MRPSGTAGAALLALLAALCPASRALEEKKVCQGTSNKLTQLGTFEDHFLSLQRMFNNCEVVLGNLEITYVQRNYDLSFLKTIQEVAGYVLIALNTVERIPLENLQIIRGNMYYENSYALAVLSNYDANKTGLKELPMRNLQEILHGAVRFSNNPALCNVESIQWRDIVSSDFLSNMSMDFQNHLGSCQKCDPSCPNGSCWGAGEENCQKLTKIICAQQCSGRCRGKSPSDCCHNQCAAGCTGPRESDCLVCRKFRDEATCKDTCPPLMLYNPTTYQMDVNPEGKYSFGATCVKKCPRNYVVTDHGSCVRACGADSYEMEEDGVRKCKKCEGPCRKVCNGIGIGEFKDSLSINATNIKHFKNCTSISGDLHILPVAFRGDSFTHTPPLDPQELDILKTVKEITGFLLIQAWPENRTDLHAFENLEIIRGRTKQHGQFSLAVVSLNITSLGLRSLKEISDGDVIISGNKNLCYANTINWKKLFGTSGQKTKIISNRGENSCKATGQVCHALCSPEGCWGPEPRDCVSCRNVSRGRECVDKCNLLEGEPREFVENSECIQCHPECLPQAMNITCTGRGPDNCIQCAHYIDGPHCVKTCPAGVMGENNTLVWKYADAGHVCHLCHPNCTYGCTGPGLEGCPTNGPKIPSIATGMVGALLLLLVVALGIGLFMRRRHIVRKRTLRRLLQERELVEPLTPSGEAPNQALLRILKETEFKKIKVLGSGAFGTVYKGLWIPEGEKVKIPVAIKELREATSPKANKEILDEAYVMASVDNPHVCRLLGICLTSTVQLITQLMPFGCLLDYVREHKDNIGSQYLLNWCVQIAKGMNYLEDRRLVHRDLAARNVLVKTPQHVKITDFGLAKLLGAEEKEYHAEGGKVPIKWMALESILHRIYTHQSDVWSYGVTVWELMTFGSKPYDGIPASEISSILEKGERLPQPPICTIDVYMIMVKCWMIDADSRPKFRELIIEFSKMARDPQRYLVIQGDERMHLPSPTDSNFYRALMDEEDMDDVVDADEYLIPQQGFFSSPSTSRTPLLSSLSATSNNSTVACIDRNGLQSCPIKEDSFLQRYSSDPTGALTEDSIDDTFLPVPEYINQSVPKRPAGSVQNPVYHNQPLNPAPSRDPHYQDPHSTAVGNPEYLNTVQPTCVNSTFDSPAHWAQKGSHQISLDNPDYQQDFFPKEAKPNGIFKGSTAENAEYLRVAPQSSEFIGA
Sequence of Follistatin-related protein 3 (Homo sapiens) (O95633 whole entry, looked up): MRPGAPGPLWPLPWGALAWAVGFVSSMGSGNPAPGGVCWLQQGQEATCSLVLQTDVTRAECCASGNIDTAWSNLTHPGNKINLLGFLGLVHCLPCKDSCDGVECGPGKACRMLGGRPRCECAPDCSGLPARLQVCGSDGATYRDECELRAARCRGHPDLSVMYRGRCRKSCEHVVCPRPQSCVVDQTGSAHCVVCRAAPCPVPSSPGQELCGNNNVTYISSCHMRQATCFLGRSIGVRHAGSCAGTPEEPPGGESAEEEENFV
Sequence of Neurogenic locus notch homolog protein 3 (Homo sapiens) (Q9UM47 whole entry, looked up): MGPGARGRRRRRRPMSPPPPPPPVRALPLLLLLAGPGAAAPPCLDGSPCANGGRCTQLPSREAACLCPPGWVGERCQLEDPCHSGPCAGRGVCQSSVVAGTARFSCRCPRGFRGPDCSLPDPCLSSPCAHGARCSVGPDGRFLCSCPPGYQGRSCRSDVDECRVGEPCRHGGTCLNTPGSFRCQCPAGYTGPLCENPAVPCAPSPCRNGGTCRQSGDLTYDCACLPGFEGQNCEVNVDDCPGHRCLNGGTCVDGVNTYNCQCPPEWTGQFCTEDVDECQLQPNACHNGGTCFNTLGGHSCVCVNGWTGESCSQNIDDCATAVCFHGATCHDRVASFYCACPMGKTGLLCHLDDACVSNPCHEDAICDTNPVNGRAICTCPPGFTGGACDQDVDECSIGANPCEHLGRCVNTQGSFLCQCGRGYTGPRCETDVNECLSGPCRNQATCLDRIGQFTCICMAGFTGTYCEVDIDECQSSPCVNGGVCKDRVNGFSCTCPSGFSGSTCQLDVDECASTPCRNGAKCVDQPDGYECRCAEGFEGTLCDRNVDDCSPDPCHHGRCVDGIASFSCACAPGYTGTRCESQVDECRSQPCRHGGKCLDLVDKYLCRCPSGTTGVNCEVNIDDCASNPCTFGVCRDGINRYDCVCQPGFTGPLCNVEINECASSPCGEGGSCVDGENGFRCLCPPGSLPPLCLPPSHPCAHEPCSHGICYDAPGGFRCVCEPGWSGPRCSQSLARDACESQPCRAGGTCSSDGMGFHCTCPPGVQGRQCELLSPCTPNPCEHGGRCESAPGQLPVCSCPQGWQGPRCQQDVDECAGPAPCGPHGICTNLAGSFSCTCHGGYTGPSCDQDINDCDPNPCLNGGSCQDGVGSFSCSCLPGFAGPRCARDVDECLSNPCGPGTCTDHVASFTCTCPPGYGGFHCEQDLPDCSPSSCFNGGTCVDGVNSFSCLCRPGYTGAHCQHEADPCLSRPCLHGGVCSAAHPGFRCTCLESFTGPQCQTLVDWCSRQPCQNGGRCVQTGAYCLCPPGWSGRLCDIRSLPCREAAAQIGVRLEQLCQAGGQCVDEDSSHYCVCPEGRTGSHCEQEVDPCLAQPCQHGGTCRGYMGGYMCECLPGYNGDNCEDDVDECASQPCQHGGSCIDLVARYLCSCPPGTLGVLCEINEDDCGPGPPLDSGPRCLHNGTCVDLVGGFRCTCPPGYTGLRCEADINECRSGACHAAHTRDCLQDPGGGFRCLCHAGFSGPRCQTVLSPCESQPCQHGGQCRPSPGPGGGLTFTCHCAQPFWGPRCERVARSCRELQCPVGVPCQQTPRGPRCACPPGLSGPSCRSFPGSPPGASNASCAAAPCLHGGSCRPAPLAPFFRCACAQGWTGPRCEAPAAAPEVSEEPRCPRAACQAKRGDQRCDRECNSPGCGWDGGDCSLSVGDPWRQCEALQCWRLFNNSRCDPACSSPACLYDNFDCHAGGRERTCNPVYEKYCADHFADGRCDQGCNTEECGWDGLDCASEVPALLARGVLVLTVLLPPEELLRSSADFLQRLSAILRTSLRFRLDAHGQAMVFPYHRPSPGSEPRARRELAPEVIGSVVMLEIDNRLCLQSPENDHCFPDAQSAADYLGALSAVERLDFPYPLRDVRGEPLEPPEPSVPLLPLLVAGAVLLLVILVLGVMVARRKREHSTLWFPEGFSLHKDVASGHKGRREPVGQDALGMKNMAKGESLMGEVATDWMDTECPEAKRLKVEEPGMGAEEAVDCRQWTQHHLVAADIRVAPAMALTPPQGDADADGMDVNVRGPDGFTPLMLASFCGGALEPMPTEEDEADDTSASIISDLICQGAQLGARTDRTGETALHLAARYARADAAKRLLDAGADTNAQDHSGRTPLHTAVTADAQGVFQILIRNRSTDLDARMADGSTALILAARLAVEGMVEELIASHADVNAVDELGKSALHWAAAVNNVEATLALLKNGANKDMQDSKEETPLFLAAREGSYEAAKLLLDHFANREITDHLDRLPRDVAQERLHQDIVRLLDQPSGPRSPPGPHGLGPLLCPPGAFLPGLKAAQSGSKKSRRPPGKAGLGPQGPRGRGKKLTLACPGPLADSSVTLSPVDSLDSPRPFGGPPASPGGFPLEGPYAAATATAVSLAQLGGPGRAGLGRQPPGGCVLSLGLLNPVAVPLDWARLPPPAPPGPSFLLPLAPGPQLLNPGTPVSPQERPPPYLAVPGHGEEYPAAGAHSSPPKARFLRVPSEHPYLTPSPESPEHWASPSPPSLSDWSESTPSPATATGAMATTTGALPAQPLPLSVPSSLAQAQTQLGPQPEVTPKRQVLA

Turning to `COc1ccc(O[C@H]2C=C[C@@H](c3ccccc3)O[C@@H]2CON=CC[C@@H]2C=C[C@H](OC(C)=O)[C@@H](COC(C)=O)O2)cc1`, the composite z-score was 0.15 in test [1]; 0.22 in test [5]; -0.107 in test [7]; 0.691 in test [8]; -0.22 in [9]; -0.0267 in test [10]. Further, the composite z-score was 0.277 in [11]; -0.229 in test [12]; 0.0216 in test [13]; -0.0104 in [15]; -0.603 in [16]; 0.238 in test [17]. For the same compound, the composite z-score in test [18] turned out to be 0.128; in [19] it was 0.105; in test [20], 0.606. For the same compound, the z-score in test [2] is 0.507 (inactive); in test [3], 0.722 (inactive); in [4] it was 0.721 (inactive); in [6], 0.363 (inactive); in [14], 0.731 (inactive).

With `CCOC(=O)[C@H](CC(C)C)NC(=O)CCC1CC(OC(=O)NCCc2ccc(F)cc2)CC2(CCCC(COC(=O)NCC3CCCCC3)O2)O1` (stereo not given in full), the composite z-score was 0.49 in [1]; 1.12 in [5]; -0.231 in test [7]; 0.266 in test [8]; 0.291 in test [9]; 0.0069 in [10]. Moreover, the composite z-score in test [11] was 0.0149; in [12], -0.227; in test [13], -0.283; in [15] it was 0.953; in test [16], 0.293; in [17], 0.432. In addition, the results for the composite z-score in test [18], in [19] and in test [20] were 0.8, 0.479 and -0.174, respectively. The z-score in test [2] was -0.808 (inactive); in test [3] it was 0.541 (inactive); in test [4], 1.23 (inactive); in test [6], -0.61 (inactive); in test [14] it was -0.152 (inactive).

As for `O=C(NN=C1C[C@@H](O)[C@@H](O)[C@@H]2[C@@H]3C(=O)N(C[C@@H]4CCCO4)C(=O)[C@@H]3CC[C@@H]12)OCc1ccccc1`, the composite z-score was 1.04 in [1]; -0.0366 in test [5]; -0.27 in [7]; 0.907 in test [8]; 0.208 in test [9]; -0.0947 in test [10]. Further, the composite z-score in [11] is 0.789; in test [12], -0.32; in test [13] it was -0.916; in test [15], 0.127; in test [16], 1.09; in test [17], 0.509. Also, the composite z-score in test [18] was determined as 0.0972; in [19], 0.486; in [20], 0.781. Besides, the z-score in [2] was -1.74 (inactive); in test [3], -0.199 (inactive); in test [4] it was -0.655 (inactive); in test [6] it was -0.202 (inactive); in test [14], -1.03 (inactive).

On to `COc1ccc(O[C@H]2C=C[C@@H](c3ccccc3)O[C@@H]2COC(=O)CCC(C)=NOC(C)CN2CCCc3nc(C)c(C)cc32)cc1` (stereo not given in full), for which the composite z-score was 1.35 in test [1]; 1.36 in test [5]; -0.0345 in test [7]; 0.755 in test [8]; 1.01 in test [9]; -0.0106 in test [10]. The composite z-score in test [11] is 0.817; in test [12], -0.176; in test [13], -0.433; in [15], 0.753; in [16] it was 1.03; in test [17], 0.517. The composite z-score in [18] came out at 0.889; in test [19], 0.524; in test [20] it was 0.465. Also, the z-score in test [2] was 0.194 (inactive); in [3] it was -0.629 (inactive); in test [4], -0.0642 (inactive); in test [6], 1.43 (inactive); in test [14], 0.063 (inactive).

As for `CCCNC(=O)OC[C@H]1O[C@H](CCON=C(C)CCN2CCCc3nc(C)c(C)cc32)C=C[C@@H]1Oc1ccc(OC)cc1`, the composite z-score was 1.55 in test [1]; 2.38 in test [5]; 0.0408 in test [7]; 0.634 in [8]; 0.991 in test [9]; 0.101 in test [10]. The composite z-score in [11] is 0.333; in [12] it was 0.595; in test [13] it was -0.237; in test [15], 0.653; in test [16], 0.73; in [17], 0.509. The composite z-score in test [18] is 0.605; in test [19], 0.687; in test [20], 0.491. Moreover, the z-score is -0.663 (inactive) in test [2]; -0.604 (inactive) in [3]; -0.0042 (inactive) in test [4]; 1.05 (inactive) in test [6]; 0.304 (inactive) in test [14].
